Data taken from PubChem BioAssay AID504333 (National Center for Advancing Translational Sciences (NCATS), 2011).
Among all 360,000 compounds or so, about 16,000 (4.4%) were called active. Not shown: some 9% with an inconclusive outcome. Many of the other results were omitted from the sample, so actives are more common in it than they were. Values without a mark were called inactive. Calls follow the shape of the dose curve; as a rule, active = well fitted inhibition curve with a large enough effect; inconclusive = small, poorly fitted or top-dose-only effect; inactive = no such curve, though single readings can be large or run the other way.

Molecular target: Bromodomain adjacent to zinc finger domain protein 2B (Homo sapiens) (UniProt Q9UIF8)
Sequence (Q9UIF8 whole entry, looked up, the tested form may be a part): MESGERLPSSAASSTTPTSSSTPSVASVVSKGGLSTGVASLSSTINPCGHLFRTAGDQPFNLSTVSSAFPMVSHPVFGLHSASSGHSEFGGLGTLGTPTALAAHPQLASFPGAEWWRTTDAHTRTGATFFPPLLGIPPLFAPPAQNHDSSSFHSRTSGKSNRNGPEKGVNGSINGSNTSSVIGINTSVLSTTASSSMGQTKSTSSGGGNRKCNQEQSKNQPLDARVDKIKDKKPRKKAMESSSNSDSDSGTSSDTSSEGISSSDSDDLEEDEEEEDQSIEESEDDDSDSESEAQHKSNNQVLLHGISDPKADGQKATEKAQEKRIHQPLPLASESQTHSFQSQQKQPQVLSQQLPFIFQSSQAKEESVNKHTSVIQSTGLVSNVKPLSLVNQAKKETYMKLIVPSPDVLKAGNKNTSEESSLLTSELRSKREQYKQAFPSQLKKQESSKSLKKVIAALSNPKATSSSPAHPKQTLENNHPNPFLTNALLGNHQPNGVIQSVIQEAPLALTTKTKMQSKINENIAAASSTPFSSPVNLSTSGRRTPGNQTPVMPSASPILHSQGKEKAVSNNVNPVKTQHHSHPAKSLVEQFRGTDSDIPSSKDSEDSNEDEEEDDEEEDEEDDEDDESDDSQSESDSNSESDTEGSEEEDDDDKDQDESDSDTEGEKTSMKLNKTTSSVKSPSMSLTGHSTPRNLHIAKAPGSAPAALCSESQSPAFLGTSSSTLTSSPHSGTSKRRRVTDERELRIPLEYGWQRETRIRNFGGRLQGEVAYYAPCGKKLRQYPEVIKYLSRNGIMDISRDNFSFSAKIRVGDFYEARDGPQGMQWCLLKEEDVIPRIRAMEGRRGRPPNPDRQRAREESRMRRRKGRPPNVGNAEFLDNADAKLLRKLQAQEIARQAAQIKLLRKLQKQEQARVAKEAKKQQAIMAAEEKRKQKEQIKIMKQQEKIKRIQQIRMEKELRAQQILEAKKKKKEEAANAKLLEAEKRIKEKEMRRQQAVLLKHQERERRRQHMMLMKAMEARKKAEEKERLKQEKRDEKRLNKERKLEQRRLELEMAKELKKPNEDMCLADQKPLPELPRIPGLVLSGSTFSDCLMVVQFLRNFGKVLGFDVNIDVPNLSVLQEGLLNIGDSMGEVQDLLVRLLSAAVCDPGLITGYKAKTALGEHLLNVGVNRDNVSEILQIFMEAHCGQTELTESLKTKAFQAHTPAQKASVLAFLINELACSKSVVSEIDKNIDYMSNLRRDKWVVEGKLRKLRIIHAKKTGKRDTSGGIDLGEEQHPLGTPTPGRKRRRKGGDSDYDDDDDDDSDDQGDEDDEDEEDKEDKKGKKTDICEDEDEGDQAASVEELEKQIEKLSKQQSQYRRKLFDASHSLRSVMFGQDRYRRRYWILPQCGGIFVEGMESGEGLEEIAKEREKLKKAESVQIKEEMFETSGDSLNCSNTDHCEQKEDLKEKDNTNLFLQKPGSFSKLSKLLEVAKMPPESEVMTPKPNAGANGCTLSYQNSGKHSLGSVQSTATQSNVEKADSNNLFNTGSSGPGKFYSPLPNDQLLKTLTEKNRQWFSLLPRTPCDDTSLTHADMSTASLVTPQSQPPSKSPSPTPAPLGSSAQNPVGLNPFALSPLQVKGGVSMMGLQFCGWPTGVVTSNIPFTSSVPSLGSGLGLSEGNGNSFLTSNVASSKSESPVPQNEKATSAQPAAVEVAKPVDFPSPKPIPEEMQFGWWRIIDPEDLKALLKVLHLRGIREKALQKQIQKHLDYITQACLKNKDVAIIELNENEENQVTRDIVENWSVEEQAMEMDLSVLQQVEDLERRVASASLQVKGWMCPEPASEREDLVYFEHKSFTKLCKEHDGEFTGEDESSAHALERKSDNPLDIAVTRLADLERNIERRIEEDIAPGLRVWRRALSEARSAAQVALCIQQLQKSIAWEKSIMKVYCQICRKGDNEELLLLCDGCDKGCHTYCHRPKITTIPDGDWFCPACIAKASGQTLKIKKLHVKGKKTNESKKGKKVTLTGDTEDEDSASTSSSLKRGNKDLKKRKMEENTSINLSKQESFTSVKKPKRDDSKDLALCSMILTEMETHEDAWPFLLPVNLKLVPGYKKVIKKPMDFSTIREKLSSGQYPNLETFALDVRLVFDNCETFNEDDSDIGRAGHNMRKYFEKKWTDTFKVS
Experiment: qHTS Assay for Inhibitors of BAZ2B; also: nearly all actives have a fitted effect of over 60% in size
Settings: AlphaScreen BAZ2B-H3K14Ac peptide displacement; series mostly up to 114 µM; activity change, negative = inhibition: at the top concentration
Procedure, shortened: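 AlphaScreen luminescence quantifies BAZ2B engagement of H3K14Ac peptide; the protein and biotinylated peptide are both at 50 nM final, buffer PBS pH 7.4 with 0.01% Tween-20, all steps at room temperature.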
% is scaled to controls: 0 for no effect and ±100 for the full control effect; potency is read from the fitted curve at half-maximal effect.

Compound | activity change, negative = inhibition | Potency
Clc1ccc(Nc2nc(-c3cccs3)cs2)nc1 | -33.2% | 
O=C(O)c1ccc2c(c1)N(Cc1ccc(F)cc1)C(=O)c1ccccc1S2=O (centres undefined) | 4.07% | 
Cc1cccc2nc(-c3ccc(Cl)s3)c(Nc3ccc4c(c3)OCCO4)n12 |  | 12.6 µM (active)
CCOC(=O)Cn1c(=O)n(-c2ccccc2OC)c2nc(-c3cccc(F)c3)nc(C(N)=O)c21 | -12.6% | 
CCc1nnc(NC(=O)c2cc(S(=O)(=O)N3CCCCC3)ccc2C)s1 | 11.5% | 
C=C(C)CNC(=S)N/N=C/c1ccccc1OCC(=O)O | -35.9% | 
C/C=C\C=C\C(=O)N1CC2(CC(c3cccc(NC(=O)/C(C)=C\C)c3)=NO2)C[C@H]1C(N)=O (some centres undefined) | -9.61% | 
O=C(CCSCc1ccccc1F)N1CCN(c2ccc(Cl)cc2)CC1 | 1.82% | 
COc1cccc(OCC(O)CN2CCN(CCO)CC2)c1 (centres undefined) | 3.99% | 
Cc1c(Br)c([N+](=O)[O-])nn1C(C)C(=O)Nc1nccs1 (centres undefined) |  | 79.4 µM (active)
COc1ccc(OC)c2[nH]c(=O)c(CCNC(=O)C(=O)c3c[nH]c4ccccc34)cc12 |  | 56.2 µM (active)
COCCNc1ncnc2c1c(-c1ccccc1)cn2-c1ccc(C)c(Cl)c1 | -8.73% | 
CCn1cc(C(=O)OCC(=O)Nc2cc(C)cc(C)c2)c(=O)c2ccc(C)nc21 | 3.94% | 
C=C1c2c(Cl)ccc(O)c2C(O)=C2C(=O)[C@]3(O)C(O)=C(C(N)=O)C(=O)[C@@H](N(C)C)[C@@H]3[C@@H](O)C12 (some centres undefined) |  | 2.82 µM (active)
O=C(NCCNc1ccccc1[N+](=O)[O-])c1ccccc1F | 8.95% [at 0.457 µM] | 
Cc1ccc(CNC(=O)CSc2c3c(nc4cc(Cl)ccc24)CCCC3)cc1 | -0.494% | 
Cc1ccccc1-c1nc2cc(NC(=O)c3cccc(OCCC(C)C)c3)ccc2o1 | 7.98% | 
CCn1c(SCC(=O)NC2CC2)nnc1-c1ccncc1 | -5.24% | 
O=C(CCn1ccc2cc(S(=O)(=O)N3CCCC3)ccc21)NCc1cccc(Cl)c1 | -13.3% | 
CCCCN(CC)CCCNC(=O)Cn1ncc2c([nH]c3ccc(C)cc32)c1=O | 2.67% [at 57.1 µM] | 
Cc1ccc(C2C3=C(Nc4[nH]n(-c5ccccc5)c(=O)c42)c2ccccc2C3=O)cc1 (centres undefined) |  | 35.5 µM (active)
Cc1ccc(C)c(S(=O)(=O)c2nnn3c2nc(N2CCOCC2)c2sccc23)c1 | -3.84% | 
COc1ccc(C2C(C#N)=C(N)Oc3n[nH]c(C)c32)cc1CN1CCN(c2ccc(F)cc2)CC1 (centres undefined) |  | 50.1 µM (active)
COc1cccc2c1cc1c(=O)n(CC(=O)N3CCN(c4ccccc4)CC3)nc(C)n12 | 0.516% | 
Cc1ccc(OCCSc2nc3ccc(NC(=O)COc4ccc(C)cc4)cc3s2)cc1 | 0.408% | 

Compound | activity change, negative = inhibition | Potency
Cc1cc(=O)c2cc(C(=O)Nc3cccc(C)c3C)ccc2[nH]1 | -0.358% | 
C#CCOCCOCCOCCNc1nc(N2CCN(C(=O)[C@H](Cc3ccc(O)cc3)n3cc(C(N)CC(C)C)nn3)CC2)nc(N2CCN(C(=O)[C@H](CCC(=O)O)n3cc(C(N)[C@H](C)CC)nn3)CC2)n1 (some centres undefined) |  | 70.8 µM (active)
CC(=O)c1sc(N/N=C\c2ccc(C)cc2)nc1C | -3.67% | 
COc1cc(OC)c(C(=O)Nc2ccccc2-c2ccccc2)cc1OC | -25.7% | 
Cc1ccc(C(=O)N/N=C\c2cc(Br)c(Br)o2)cn1 |  | 50.1 µM (active)
Cc1ccc2nc(CN3CCN(S(=O)(=O)c4ccc(C)c(C)c4)CC3)oc2c1 | -10.3% | 
Cc1ccc(S(=O)(=O)N(CC(=O)Nc2ccc(Cl)cc2Cl)c2ccccc2C)cc1 | -13.1% | 
COc1cccc(CNC(=O)C(=O)NCC(c2cccs2)S(=O)(=O)c2ccccc2)c1 (centres undefined) | 30.7% | 
CCCCOc1ccc(C(=O)N2CC(=O)Nc3ccc(Br)cc3C2c2ccc(F)cc2)cc1 (centres undefined) | -10.3% | 
CN(C)/N=C/c1cc(Cl)cc([N+](=O)[O-])c1O |  | 44.7 µM (active)
Cc1ccc(Nc2nc(C)cc(C)c2C(N)=O)cc1 | 1.28% | 
CCOc1ccc(S(=O)(=O)c2cn(Cc3ccccc3)c3ccc(OCC)cc3c2=O)cc1 | -2.47% | 
CCCCNc1ccc(-c2nc(-c3ccncc3)no2)cc1[N+](=O)[O-] | -14.3% | 
CC(C)c1ccc(C(=O)NCCCc2ccccc2)cc1 | 20% | 
CN(C)c1ccc(C(CNS(=O)(=O)c2cc(F)ccc2F)N2CCOCC2)cc1 (centres undefined) | -25.9% | 
CCOC(=O)c1c(NC(=O)c2cc(CC)on2)sc(C(C)=O)c1C | 2.03% | 
Cc1ccc(NC(=O)CN2C(=O)C(c3ccc(F)cc3)=NC23CCCCCC3)c(C)c1 | 37.2% | 
Cc1cccc(CC(=O)N2CC(=O)Nc3ccc(F)cc3C2c2ccccc2)c1 (centres undefined) | -14.3% | 
OC(COCc1ccco1)CN1CCN(c2ccccc2)CC1 (centres undefined) |  | 89.1 µM (active)
CCOc1ccc(-c2nonc2NC(=O)c2oc3ccc(CC)cc3c2C)cc1 | 45.4% | 
CCc1ccc(CN(Cc2ccco2)C(=O)c2ccccc2Cl)cc1 | 28.6% | 
Brc1ccc2c(c1)NC(c1cccnc1)=NC(c1ccccc1)=N2 | -2.3% | 
CCOc1ccccc1CNCc1c(C(=O)O)c(C)n(Cc2ccc(C)cc2)c1C | -15.7% | 
Cc1onc(-c2ccc(F)cc2F)c1C(=O)Nc1cccc(C(F)(F)F)c1 | -2.91% | 
